Experiment [1] has as its system Zika virus NS2B-NS3 protease (linked construct). The experiment is described as follows: Primary screen NINDS Rhodamine qHTS for Zika virus inhibitors (AID 1347160). Also: nearly all actives have a fitted effect of over 55% in size. Also: potency is read from the fitted curve at half-maximal effect. In a few lines: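 Rhodamine110-peptide cleavage (1.5 µM substrate) by 25 nM linked NS2B-NS3 enzyme at pH 8.0 (Tris, Tween 20), after 15 min RT preincubation with compounds; 15-min fluorescence change normalized to controls and Hill-fitted.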

Experiment [2] can be described thus: UWB1.289 Cancer Cell Toxicity qHTS against the NCATS CANVASS Library (AID 1347347). Also: nearly all actives have a fitted effect of over 60% in size. Put shortly:
(§1)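 Toxicity is measured over 72 h of compound exposure at 37 degrees C under 5% CO2. Each well holds 1000 cells, pre-incubated for 4 hours before dosing across an 11-point range. CellTiter-Glo luminescence gives viability.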

Experiment [3] is described as follows: OV-SAHO Cancer Cell Toxicity qHTS against the NCATS CANVASS Library (AID 1347348). Also: series mostly up to about 38 µM; nearly all actives have a fitted effect of over 55% in size. In a few lines: as §1
Experiment [4] is described as follows: Panc-1005 Cancer Cell Toxicity qHTS against the NCATS CANVASS Library (AID 1347349). Also: series mostly up to about 38 µM; nearly all actives have a fitted effect of over 60% in size. In a few lines:
as §1

A short description of experiment [5]: UWB1.289-WTBRCA1 Cancer Cell Toxicity qHTS against the NCATS CANVASS Library (AID 1347354). In a few lines:
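First, 1000 cells go into each well and rest for 4 hours. Next, an 11-point dilution range is pinned in. Plates then incubate 72 hours before CellTiter-Glo addition and luminescence reading.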

Experiment [6] has as its system NAD(P)H diaphorase (Clostridium kluyveri). Description: Diaphorse counterscreen qHTS: Assay Interference Panel against the NCATS CANVASS Library (AID 1347362). In a few lines:
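Clostridium kluyveri diaphorase in PBS + 0.01% Tween-20 preincubated 15 min with compounds. Resazurin and NADH then added for 5 min at room temperature in the dark; resorufin fluorescence read (ex 525, em 598).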

Experiment [7] in a line: KB-8-5-11 Cancer Cell Toxicity qHTS against the NCATS CANVASS Library (AID 1347364). Also: nearly all actives have a fitted effect of over 75% in size. In a few lines: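 Terse: KB-8-5-11, 500 cells/well, 72 hr, 37C/5% CO2, 11-pt titration, CellTiter-Glo readout; confirmatory runs ± 1uM tariquidar in medium.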
Experiment [8] is described as follows: SDT Cancer Cell Toxicity qHTS against the NCATS CANVASS Library (AID 1347365). Also: nearly all actives have a fitted effect of over 60% in size. In a few lines:
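Cytotoxicity is measured from cellular ATP: compounds in an 11-point concentration series are pinned onto SDT cells, incubated 72 hr at 37C, then CellTiterGlo is added and luminescence read.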

The nature of experiment [9]: G06 Cancer Cell Toxicity qHTS against the NCATS CANVASS Library (AID 1347368). Also: series mostly up to about 46 µM; nearly all actives have a fitted effect of over 60% in size. Put shortly: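 Cells were plated at 500 per well, then compounds were added over an 11-point range. After 72 hr at 37C, CellTiterGlo was added and luminescence measured as ATP content.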
The nature of experiment [10]: qHTS for ATAD5 Antagonist screened against the NCATS CANVASS Library (AID 1347370).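 Also: HEK293T cells carrying an ATAD5 luciferase reporter co-treated with 10 µM 5-fluorouridine; series mostly up to about 46 µM; nearly all actives have a fitted effect of over 65% in size.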 Put shortly: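 Compounds (11-point) co-dosed with 10 µM 5-FUrd for 16 h at 37 °C onto HEK293T-ATAD5 luciferase reporter cells. Viability measured by CellTiter-Fluor fluorescence, then ATAD5 reporter signal by luminescence.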
Experiment [11] is described as follows: qHTS for Hypoxia signaling pathway (HIF-1) agonists against the NCATS CANVASS Library (AID 1347375). Put shortly: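 Cells plated and rested 5 h, compounds pinned in DMSO across 11 concentrations, incubated 17 h at 37C, loaded with CCF4-AM for 2 h, fluorescence read at 460 and 530 nm, then CellTiter-Glo luminescence measured for viability and normalization.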

A short description of experiment [12]: Cytotoxicity qHTS for assessment of Hepg2 cells membrane integrity screened against the NCATS CANVASS Library (AID 1347387). Put shortly: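 Cells were seeded at 2000 per well and left overnight to attach. Compounds were pin-transferred to give 0.59 nM - 46 uM in an 11-point series and incubated 5 hr at 37C. CytoTox-ONE reagent was added and, after 10 min at room temperature, fluorescence (ex 560, em 590 nm) was read.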

Experiment [13] is described as follows: qHTS for activators of dead-cell proteases activity screened against the NCATS CANVASS Library (AID 1347392).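 Also: luminescence from protease leaking out of membrane-damaged cells cleaving impermeant substrate; rising signal means more cytotoxicity.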 Put shortly:
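HepG2, 2000 cells/well, 18 h attach; cpd 11-pt, 5 h 37C 5% CO2; CytoTox-Glo (AAF-aminoluciferin) 15 min RT; luminescence read.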

A short description of experiment [14]: Vero-766 cells viability qHTS against the NCATS CANVASS Library: Counterscreen for Zika virus inhibition assay (AID 1347394). Put shortly:
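Vero 766, no virus; 1000 cells/well; o/n attach; cpd 11-pt; 72 h, 37C, 5% CO2; CTG luminescence; cell-free media wells = 100% inhibition.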

A short description of experiment [15]: qHTS for inhibitors of Wild type Zika virus screened against the NCATS CANVASS Library (AID 1347396).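 Also: ATP luminescence of surviving cells so rescue from viral cell killing; series mostly up to about 46 µM.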 In a few lines: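 Luminescent CellTiter Glo read-out of virus-induced cytotoxicity, 72 h post-infection, in Vero 766 cells. Compounds were tested at 11 concentrations; uninfected, vehicle-treated wells defined 100% inhibition.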
A short description of experiment [16]: Redox Reaction Profiling qHTS: Assay Interference Panel against the NCATS CANVASS Library (AID 1347401). In a few lines:
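Fluorescence read-out (525 nm excitation, 598 nm emission) at time zero and after 15 min in the dark tracked resorufin formation. Mix: 5 uM resazurin, 200 uM DTT, HEPES pH 7.3 buffer with NaCl.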

Experiment [17] can be described thus: A2780 Cisplatin Sensitive Ovarian Cancer Cell Toxicity qHTS against the NCATS CANVASS Library (AID 1347353). Also: nearly all actives have a fitted effect of over 60% in size. Also: potency is read from the fitted curve at half-maximal effect. Put shortly: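 Cells are plated at 750 per well and rest for 4 hours. Compounds are added across eleven concentrations, and incubated 72 hours before ATP is quantified by luminescence.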
The nature of experiment [18]: HEK293 18hr Apoptosis Induction qHTS against the NCATS CANVASS Library (AID 1347357). Put shortly: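 Cells seeded at 500/well in DMEM + 10% FBS. Compounds pinned, 11 concentrations. 18 h, 37 degrees C/5% CO2. Caspase-Glo 3/7 added, 15 min RT dark, luminescence read.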
A short description of experiment [19]: qHTS for Hypoxia signaling pathway (HIF-1) antagonists against the NCATS CANVASS Library (AID 1347374). Also: nearly all actives have a fitted effect of over 60% in size. Also: potency is read from the fitted curve at half-maximal effect. Put shortly:
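Antagonism scored as loss of CoCl2-driven (60 uM stock added) HRE beta-lactamase signal, read by CCF4 FRET at 460/530 nm. Compounds were tested in an 11-point series on ME-180 reporter cells for 17 hrs at 37C, with parallel CellTiter-Glo cytotoxicity.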

Experiment [20] in a line: qHTS for activators of Nrf2/ARE signaling pathway screened against the NCATS CANVASS Library (AID 1347391). Also: nearly all actives have a fitted effect of over 60% in size. Also: potency is read from the fitted curve at half-maximal effect. Put shortly: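 Beta-lactamase reporter signal, read as 460 and 530 nm emission under 405 nm excitation after 2 h CCF4 loading, reflected ARE activation in HepG2 cells treated 16 h with an 11-point series.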

Inconclusive results are not listed. Unmarked numbers belong to inactive results. Active and inactive are the calls of the source. Calls follow the shape of the dose curve; as a rule, active = well fitted curve in the direction sought with a large enough effect; inconclusive = small, poorly fitted or top-dose-only effect, or another doubt; inactive = no such curve, though single readings can be large; an effect the other way counts as inactive or inconclusive.

With `CC1(C)C=Cc2c(ccc3c2OC[C@@H](c2ccc(O)cc2O)C3)O1`, the Potency in experiment [1] is 44 µM (active). In addition, the Potency entry in experiment [2], in experiment [3], in experiment [4], in experiment [5], in [6] and in experiment [7] was “inactive” in each case. Also, the Potency entry in [8], in [9], in [10], in experiment [11], in experiment [13] and in [14] was “inactive” each time. For the same compound, the Potency result in [15] and in [16] was “inactive” in each case. Also, in [12], the compound was classed as inactive.

With `CO[C@@H]1[C@H](O)[C@@H](C)O[C@@H](OC[C@@H]2C(C)OC(=O)/C=C/[C@H](C)C(O[C@@H]3O[C@H](C)CC4(OC(=O)O[C@@H]4C)C3O)[C@@H](C)CC(C)C(=O)CC[C@H]3OC23)[C@@H]1OC` (stereo partly specified), the Potency result in experiment [2], in experiment [4], in [17], in [5], in [18] and in [6] was “inactive” each time. Moreover, the Potency entry in [7], in experiment [8], in [19], in experiment [11], in experiment [13] and in experiment [14] was “inactive” throughout. For the same compound, the Potency entry in [15] and in [16] was “inactive” each time. The outcome in experiment [12] was inactive.

On to `CC(O)/C=C/C1(O)C(C)(C)CC(O)CC1(C)O` (stereo unspecified), for which the Potency entry in experiment [1], in experiment [2], in experiment [3], in experiment [4], in experiment [17] and in experiment [5] was “inactive” in each case. The Potency entry in experiment [18], in experiment [6], in [7], in [8], in experiment [9] and in experiment [10] was “inactive” throughout. Also, the Potency result in [19], in experiment [11], in [20], in experiment [15] and in experiment [16] was “inactive” each time. The compound was classed as inactive in [12].

For the compound `COc1c(O)cc2oc(-c3ccccc3)cc(=O)c2c1O`, the Potency in [1] was 44 µM (active); in experiment [17], 20.9 µM (active); in [19], 9.41 µM (active); in experiment [20], 13.2 µM (active). The Potency entry in [3], in experiment [4], in experiment [5], in [18], in [6] and in [8] was “inactive” each time. Moreover, the Potency entry in experiment [9], in experiment [10], in experiment [11] and in experiment [16] was “inactive” in each case. Besides, in experiment [12], the compound was called inactive.

Turning to `O=C(O)CC1OCc2c(O)cccc21` (stereo unspecified), the Potency result in experiment [1], in [2], in experiment [3], in experiment [4], in experiment [17] and in experiment [5] was “inactive” each time. Moreover, the Potency entry in experiment [6], in [7], in experiment [8], in [9], in experiment [10] and in [19] was “inactive” throughout. Besides, the Potency result in experiment [11], in experiment [20], in experiment [13], in experiment [14], in experiment [15] and in experiment [16] was “inactive” throughout. The compound was classed as inactive in [12].

As for `CC1C(=O)C23CCC1C[C@]21O[C@@H]2C(C)(C)C=CC(=O)[C@@]23COC1=O` (stereo partly specified), the Potency in experiment [1] was 31.1 µM (active). In addition, the Potency result in [2], in experiment [3], in experiment [4], in experiment [17], in experiment [5] and in experiment [6] was “inactive” in each case. Also, the Potency entry in [7], in experiment [8], in experiment [9], in experiment [10], in experiment [19] and in experiment [11] was “inactive” each time. The Potency entry in experiment [20], in experiment [14], in experiment [15] and in experiment [16] was “inactive” throughout. Besides, the compound was classed as inactive in experiment [12].

The record behind these values is PubChem BioAssay (NCATS).
